Measurements from PubChem BioAssay (Tox21).
“And” between values parts separate entries of the source, which are not always exact repeats. Equal values may be shown once. Records with an inconclusive call do not appear. A call without a number means that no potency is given here. More than one record can exist for a structure, and the calls need not agree. The source made the active and inactive calls. Calls come from the whole dose curve; as a rule, active = well fitted cell-killing curve with a large enough effect in the repeat runs; inconclusive = weak or mixed curves, or effect the other way; inactive = no such curve, though single readings can be large or run the other way.

Experiment: qHTS assay to identify small molecule antagonists of the sonic hedgehog signaling (Shh) pathway - cell viability counter screen (AID 1259367); note: nearly all actives have a fitted effect of over 55% in size
Settings: NIH/3T3 Gli1-Luc viability, CellTiter-Fluor, 24 h; series mostly up to 92.4 µM; viability change, negative = cytotoxic: at the top concentration
Description: National Center for Advancing Translational Sciences [NCATS]
NIH Chemical Genomics Center [NCGC]
U.S. Environmental Protection Agency [EPA]
National Institutes of Environmental Health Sciences [NIEHS]
National Toxicology Program [NTP]
U.S. Food and Drug Administration [FDA]
The sonic hedgehog (Shh) pathway is essential for normal embryonic development. Dysregulation of the Shh pathway can cause severe developmental defects in organs. Therefore chemicals that interfere with the pathway are potential developmental toxicants. A cell line designated 3T3Gli1-Luc (DMB/OARSA/CFSAN/FDA, Laurel, MD), a NIH/3T3 derived clone containing stably integrated Gli1-Luc reporter is used to detect chemical interference of the Shh pathway, by changes in the expression of the firefly Luc gene under the control of the Gli1 transcriptional response element. This cell line was used to screen Tox21 libraries for identifying and prioritizing the potential developmental toxicants that interfere Shh pathway. Conditioned medium-stimulated mode was used to screen for chemicals inhibiting Shh signaling. The cytotoxicity of the compounds was tested in parallel by measuring the cell viability using CellTiter-Fluor assay system (Promega, Madison, WI) in the same wells.
Tox21 Assay Protocol Summary:
3T3 Gli1-Luc cells were dispensed at 2,000 per well in 5uL of culture medium into white solid bottom 1536-well plates (Greiner Bio-One, Monroe, NC) using a Multidrop Combi (Thermo Scientific, Waltham, MA) dispenser. The assay plates were incubated at 37 C and 5% CO2 for 4hr, and then 23nL of compounds dissolved in DMSO and positive control were transferred using a Pintool station (Wako, San Diego, CA). The compound transfer was followed by the addition of 1ul conditioned medium or assay buffer using two separate tips of Flying Reagent Dispenser (FRD, Aurora Discovery, San Diego, CA). The assay plates were incubated at 37C and 5% CO2 for 24hr. For viability read, after 23hr of compound treatment, 1uL of CellTiter-Fluor reagent (Promega Corporation, Madison, WI) was added to each well of the assay plates using Flying Reagent Dispenser (FRD, Aurora Discovery, San Diego, CA) and incubated the assay plates at 37C for 1hr. The fluorescence signal was quantified using a ViewLux plate reader (Perkin Elmer, Shelton, CT).
Potency is the fitted concentration of half-maximal effect.

Structure (SMILES)	Potency	viability change, negative = cytotoxic
NC(=O)/N=N/C(N)=O	inactive	–
CN(C)c1ccc(C(=N)c2ccc(N(C)C)cc2)cc1	48 µM (active) and 23.4 µM (active)	–
CCCCOCCO	inactive	–
Oc1ccc2ccccc2c1	–	1.45% (inactive)
CCCCCCOC(C)=O	inactive	–
CC(=O)CCc1ccccc1	inactive	–
C[C@@H](O)[C@H]1C(=O)N2C(C(=O)O)=C(S[C@@H]3CN[C@H](C(=O)N(C)C)C3)[C@H](C)[C@H]12	inactive	–
CCCCCCCCC	inactive	–
COC(=O)Nc1nc2ccc(Sc3ccccc3)cc2[nH]1	8.63 µM (active)	–
Oc1ccc(OCc2ccccc2)cc1	–	6.7% [at 42.5 µM] (inactive)
CC1(C)CC(N=C=O)CC(C)(CN=C=O)C1 (stereo not given)	inactive	–
S=c1nc[nH]c2nc[nH]c12	inactive	–
OCC1CCCO1 (stereo not given)	inactive	–
Nc1cc(-c2ccncc2)c[nH]c1=O	inactive	–
CCCCCC/C=C/CCCCCCCC(=O)O	inactive	–
COC(=O)c1ccccc1O	–	1.11% (inactive)
NCc1cccc(CN)c1	inactive	–
O=C(O)c1ccc([N+](=O)[O-])cc1	inactive	–
CN(CCOc1ccc(CC2SC(=O)NC2=O)cc1)c1ccccn1 (stereo not given)	inactive	–
NS(=O)(=O)c1cc2c(cc1Cl)NC=NS2(=O)=O	inactive	–

Structure (SMILES)	Potency	viability change, negative = cytotoxic
CNC[C@H](O)[C@@H](O)[C@H](O)[C@H](O)CO	inactive	–
Oc1ccc2ccccc2c1N=Nc1ccccc1	–	-11.7% (inactive)
CCCCOCCOCCOC(=O)CCCCC(=O)OCCOCCOCCCC	inactive	–
C=C(C)C(=O)OCC(CC)(COC(=O)C(=C)C)COC(=O)C(=C)C	inactive	–
COCC(C)O (stereo not given)	inactive	–
C=CC(=O)OCCCCCCCC(C)C	inactive	–
CC#C[C@]1(O)CC[C@H]2[C@@H]3CCC4=CC(=O)CCC4=C3[C@@H](c3ccc(N(C)C)cc3)C[C@@]21C	inactive	–
Nc1c(S(=O)(=O)O)cc(Br)c2c1C(=O)c1ccccc1C2=O	inactive and 27.3 µM (active)	–
CC(C)NCC(O)COc1cccc2ccccc12 (stereo not given)	inactive	–
CCC(=O)O	inactive	–
CCCCCCC(C)(C)S	inactive	–
CCCCNC(N)=O	inactive	–
O=S(=O)(O)CCS	inactive	–
c1ccc2[nH]cnc2c1	inactive	–
O=[N+]([O-])c1cccc(Cl)c1	inactive	–
CCCCC(CC)COC(=O)CCCCCCCC(=O)OCC(CC)CCCC (stereo not given)	inactive	–
CCc1ccc(O)cc1	inactive	–
OCC#CCO	inactive	–
Cc1cc(=O)[nH]c(C(C)C)n1	inactive	–
O=[N+]([O-])C(CO)(CO)CO	214 nM (active) and inactive	–
